Target: T1, ETS1 (UniProt P14921)
T1 sequence: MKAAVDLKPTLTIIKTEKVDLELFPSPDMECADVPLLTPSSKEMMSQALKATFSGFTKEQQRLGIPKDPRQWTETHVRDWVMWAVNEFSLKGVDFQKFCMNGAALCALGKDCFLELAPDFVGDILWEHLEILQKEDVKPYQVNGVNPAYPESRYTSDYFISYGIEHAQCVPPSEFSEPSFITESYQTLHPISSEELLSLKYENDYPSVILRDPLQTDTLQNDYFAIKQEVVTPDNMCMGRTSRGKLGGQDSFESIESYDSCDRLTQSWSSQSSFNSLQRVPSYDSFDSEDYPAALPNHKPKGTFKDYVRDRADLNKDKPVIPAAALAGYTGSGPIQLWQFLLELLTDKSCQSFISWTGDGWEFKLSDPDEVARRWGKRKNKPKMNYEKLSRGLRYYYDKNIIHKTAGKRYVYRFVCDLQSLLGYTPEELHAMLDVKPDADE
Assay: ETS1 binding intensity (PBM fluorescence) in presence of RUNX1, normalised to ETS1-only experiment (arbitrary fluorescence units); higher = stronger binding
Conditions: ETS1 concentration 1 nM; RUNX1 concentration 25 nM
Method: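 Cooperative genomic-context PBM: 36-bp genomic probes with neighbouring ETS1 and RUNX1 sites, double-stranded on Agilent 4x180k arrays. Full-length recombinant human ETS1 (1 nM) was incubated alone or with RUNX1 (25 nM) and detected with anti-ETS1 antibody plus Alexa488 secondary. Value is the median fluorescence intensity over 4 replicate spots; the ETS1+RUNX1 data were normalised to the ETS1-only data using probes without RUNX1 sites. The 36-bp variable region sits on the array probe with constant linker/primer flanks that are not printed.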

Sequence | ETS1 binding intensity
TGGGGTTTCCTGGGGAGAAACTTAGCCCTACCACAC | 485
TTTCCACTTCCTGTTCTACTTGTGGCTACTGACTCA | 2890
AGCGGCTTCCTGCTGGGCTTTTGCACTCCCCACAAC | 523
AGGCTGTGGCGGAAGTGGTCGCGTTACCGCTTGTTT | 12100
AGCAGGAAGTATGTTGAAAGTCATAACCACAGCAAA | 3050
GTCTTTCACTCCACTTCCGCCCCCACAAAACATACA | 3620
TCACTCCTCTTCCTTCCTGCCACCCACAGGGTCAGC | 378
GCTTCTGAGGAAGTGCGTTTTGTGGGTAGGTGGAGT | 1410
GTTCTCCTTCCTGTGCCGAGTGTGGTTTGCTATCAA | 622
TTTAAGGGCGGAAAGGCTTTAGCCGCAAAATGGCTT | 2380
ACAGATAGTGATATCCTGTGGTCAATTCCCTCCCCT | 951
AATGCAGCATTTCCTCTCCAGTTCACCACAGGCCCC | 634
GTAGCCGGGTGTTCCGGAGCGCTGCGGGCAAAGCAG | 539
CGCCGCTCAACTTCCGGCAACCACAGCTCTCTCTGA | 3870
GGACGCCGCCGGAAGCGCGACCCGCACTCCCGGTAG | 3500
CGGGACACAGGAAGCCGTTGTGGGGCCCCGGGGCCA | 1970
TGCCCAGTACTTCCTCTTGTGGGGGAGCACAACTTG | 424
ATGCGAGTCTGCTTCCTGCCACAAATCACAATTTGA | 686
GTGAGAGGAAGTGGGCGCTGGTTTAATGTGGTCAGC | 5410
CTCCACCGGATGCAGCAATGAAGGCCGCAGGAATGG | 3990

Sequence | ETS1 binding intensity
TCCGGAAGTGGCACTGATGGGCGCCTGCGGCGGGGG | 5500
TGGGCAAGATATCCTGGAAGTGGTTAAAAAAAATTA | 1050
CCGCGCCGCTTCCTCCAGACACCGCAAGGGGGTGCT | 446
CGAAACGCGTTCCCCGGAAACCGCGCCCGGCTCCGA | 3230
TTTCCTACAGAAGGATGTGGTTGGTGGGTTTGGTTT | 3210
GATGCTTGTTCAGGATGCGGTTTCTTGCAGCAAGTT | 2380
ATTAAAGACTTCCGTGCAAGACCACAGCTGCCTGAC | 513
AGAGACAGCGGGCGGAAACCGCAGAAAAAGTTGAAA | 3260
TACCCCGCCGGAAGCCCCCTGCTCTGTGGGAACCGG | 3660
CCCCTCCCTGCTTCCTGTGTGGTGAGGGGTGATCAG | 2040
GCTGTGCCGGCAGGATGTGGTCTTTGGTTTCTGTTT | 12300
AGCCACATCCTCCCTTAGGTCTGACCGCAGCTTAAC | 2170
CTGTGGCCTAGAAGCTTCCTGCCGCAGCTCTGAGGA | 505
AGCTCCCCTCCCCGGAAACTTGACCACCTAGCCCAG | 1660
CCACCGTCCCCGGAAATAACCGCGCCTGCCTCTCAA | 3290
AGACGGGACCGGAAGCCGGGCCGCAGGCGGCCGGGC | 6650
GTTCCTTTGAAAGCAGGATGTGGTTTGCCCCAGCTT | 29200
ACACAGGAAGGACGCACGCTCCCGCCCCAACCACAT | 563
GCCACATATTTCCTGTGACAACCCTGTGGTGTGGCT | 723
GCTGTCCATTTCCGAGATGTTAATGCGGGATCTTGC | 628

Reference: the supplement of paper PMC10681739
